In PubChem BioAssay AID1907 (The Scripps Research Institute Molecular Screening Center, 2009):
In all, about 1,900 compounds went through this assay and about 1,200 (63%) were called active. The set was probably picked from earlier hits. These entries were drawn from the full list. A number with no mark means an inactive call. No stated cut-off is given here; in the data, active means inhibition above about 22%; inactive means the rest.

Assay: cytotoxic compounds in IEC-6 epithelial cells, confirmation, cytotoxicity control, cell-based, luminescence (AID 1907);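 further: 0% = vehicle and 100% = reference cytotoxic drug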
Settings: IEC-6 rat intestinal epithelial viability, at 5 µM, active compounds read high

Row | Compound | inhibition
1 | O=C(NC(Nc1nc2ccc([N+](=O)[O-])cc2s1)(C(F)(F)F)C(F)(F)F)c1ccccc1 | 97.9% (active)
2 | COc1ccccc1NC(=O)c1ccc(C)s1 | 5.92%
3 | CC(=O)NC1=NN(C(C)=O)C(C)(c2ccc(Cl)s2)S1 (configuration not stated) | 41.6% (active)
4 | COc1cccc(C(=O)Nc2ccc(N3CCN(C(=O)c4ccco4)CC3)cc2)c1 | 23.9% (active)
5 | CC(C)OC(=O)CN1C(=O)C(=O)c2ccccc21 | 9.06%
6 | Cn1cccc1/C=N/NC(=O)CNc1cccc2ccccc12 | 36.1% (active)
7 | O=C1C(=O)N(CC2COc3ccccc3O2)c2ccccc21 (configuration not stated) | -2.39%
8 | C=CCC1(CC=C)CCCN1C(=O)c1cc(COc2ccc(-n3cncn3)cc2)on1 | 8.6%
9 | CCN1/C(=C/c2ccc3ccc(C)cc3[n+]2CC)Sc2ccccc21 | 39.8% (active)
10 | O=C(CN1C(=O)C2C3C=CC(C3)C2C1=O)Nc1nc(-c2ccccn2)cs1 (configuration not stated) | 19.4%
11 | Cc1ccc(CS(=O)(=O)c2ncc(Cl)c(C(=O)Nc3nnc(C)s3)n2)cc1 | 23.3% (active)
12 | CC[C@H]1CN2CCc3cc(OC)c(OC)cc3[C@@H]2C[C@@H]1C[C@H]1NCCc2cc(OC)c(OC)cc21 | 97.2% (active)
13 | Cc1cccc(NS(=O)(=O)c2ccc(-c3cnc(C4CC4)o3)cc2)c1 | 53% (active)
14 | Cc1ccc(/C=N/NC(=O)COc2ccccc2-c2ccccc2)cc1 | 72.2% (active)
15 | Cc1nc(Nc2ccc3c(c2)OCCO3)c2nnn(Cc3ccccc3Cl)c2n1 | 11.1%
16 | COc1ccc(CNS(=O)(=O)c2cc(-c3cc(C)no3)ccc2C(C)C)cc1 | 51.7% (active)
17 | CCOc1cc(C(=O)N2CCc3cc(OC)c(OC)cc3C2)ccc1OC(F)F | 60.2% (active)
18 | C/C(=N\NC(=O)c1ccccc1F)c1ccccn1 | 67.3% (active)
19 | COc1ccccc1N1CCN(C(=O)c2cc(=O)c3cc(C)cc(C)c3o2)CC1 | 60% (active)
20 | Nc1c(C(=O)NCc2ccccc2)nnn1Cc1cccc(Cl)c1 | 22.8% (active)
21 | CCn1c(C)nc2c1C(=O)c1ccccc1C2=O | 10.1%
22 | COc1ccc2c(c1OC)C(=O)OC2Nc1nc(-c2ccccc2)cs1 (configuration not stated) | 25% (active)

Row | Compound | inhibition
23 | CCOc1cccc(-n2nnnc2-c2ccc(OC)cc2)c1 | 39.2% (active)
24 | CSc1nc(N(C)NC(=O)c2cccc(C)c2)c2ccccc2n1 | 76.1% (active)
25 | Cc1cc(C)n2nc(CNS(=O)(=O)c3c(F)c(F)c(F)c(F)c3F)nc2n1 | 13%
26 | COc1ccc(Nc2oc(-c3ccccc3Cl)nc2C#N)cc1 | 58.2% (active)
27 | CCCCNc1nc2c(c(=O)n(C)c(=O)n2C)n1Cc1cccc(OC)c1 | 19.3%
28 | CC(=O)c1ccc(Oc2cc(C)nc(-n3nc(C)cc3C)n2)cc1 | 49.9% (active)
29 | CC1CCCCN1S(=O)(=O)c1ccc(C(=O)Nc2nnc(-c3cccs3)o2)cc1 (configuration not stated) | 18.5%
30 | Cc1cccc(NC(=O)c2ccc([N+](=O)[O-])o2)c1 | 20%
31 | Cc1nn2c(NCCN(C)C)c3c(nc2c1-c1ccccc1)CCC3 | -0.91%
32 | CNC[C@H](CC1CCCCC1)NC[C@H](NCCC1CCCC1)[C@H](C)O | 56.1% (active)
33 | Cn1nccc1C(=O)NC1CCCc2c1cnn2-c1ccc(F)cc1F (configuration not stated) | 23.2% (active)
34 | CCOc1cc(/C=C/c2nc3ccccc3c(=O)[nH]2)cc(Br)c1OC | 50.8% (active)
35 | CSc1nnc2ccc(-c3ccc(C)cc3)nn12 | 25% (active)
36 | COc1ccc(C)cc1Nc1nc(C)nc2c1oc1ccccc12 | 22.4% (active)
37 | CCCC1=Nc2cc(C(=O)NCc3ccco3)ccc2Sc2ccccc21 | 58.2% (active)
38 | COc1ccccc1N(CC(=O)N/N=C(\C)c1ccccc1O)S(=O)(=O)c1ccc(C)cc1 | 10.4%
39 | Cn1nccc1C(=O)NC1CCCc2c1cnn2-c1ccccc1F (configuration not stated) | 7.23%
40 | Cc1ccc(-n2c(SCC(=O)Nc3ncc(Cl)cc3Cl)nc3ccccc32)cc1 | 44.1% (active)
41 | Cc1onc(NC(=O)c2ccc([N+](=O)[O-])o2)c1Br | -1.42%
42 | CCOC(=O)CSC1=C(C#N)C(c2sccc2C)CC(=O)N1 (configuration not stated) | 51.2% (active)
43 | CC(C)(C)Nc1nc(-c2ccccn2)nc2ccccc12 | -6.6%
44 | CCOc1ccccc1N1CCN(C(=O)c2ccc3[nH]c(C)c(C)c3c2)CC1 | 29% (active)

Row | Compound | inhibition
45 | C[C@@H]1C[C@@H]2O[C@H]2/C=C\C=C\C(=O)Cc2c(Cl)c(O)cc(O)c2C(=O)O1 | 38.8% (active)
46 | CCOc1c(Nc2cccc(Cl)c2)c(=O)c1=O | -1.97%
47 | CCCOc1ccccc1C1CC(=O)Nc2cc3c(cc21)OCO3 (configuration not stated) | 56.8% (active)
48 | O=C(Nn1cc(C(=O)N2CCN(c3ccccc3F)CC2)c2ccccc2c1=O)c1cnccn1 | -3.18%
49 | COc1ccc(CS(=O)/C(Cl)=C(/Cl)C(=O)Nc2ccc(OC)nc2)cc1 (configuration not stated) | 73.2% (active)
50 | CCN(CC)c1ccc(NC(=O)c2ccc(Cl)nc2)cc1 | 38% (active)
51 | CCOC(=O)c1c(C)[nH]c2c1-c1ccccc1C(=O)C2=O | 100% (active)
52 | Cc1ccc(-c2csc(NC3OC(=O)c4ccccc43)n2)cc1 (configuration not stated) | 28.3% (active)
53 | O=C(NCCOc1cccnc1)c1ccc(OC2CCN(Cc3ccccn3)CC2)cc1 | 99.6% (active)
54 | CCOC(=O)/C=C/C(=O)OCC(=O)NC(c1ccccc1)c1ccccc1 | 43.9% (active)
55 | CSc1nnc(NC(=O)c2nc(S(=O)(=O)Cc3ccc(C)cc3)ncc2Cl)s1 | 14.9%
56 | Cc1ccc(Nc2nc(N3CCOCC3)nc(N3CCOCC3)n2)cc1Cl | 63.1% (active)
57 | CCCOn1c(-n2nc(C)cc2C)nc2ccccc2c1=O | -7.58%
58 | Cc1cc(C(=O)OCC(=O)NCc2ccco2)c(C)n1-c1ccccc1 | 55.2% (active)
59 | C/C(=N\NC(=O)c1ccoc1C)c1ccccc1O | 31.9% (active)
60 | Cc1cccc(NC(=O)c2nc(S(=O)(=O)Cc3ccccc3)ncc2Cl)c1 | 12.9%
61 | CCN1/C(=C\c2ccc3ccccc3[n+]2CC)Sc2cc(C)ccc21 | 39.4% (active)
62 | O=c1cc(-c2ccccc2)[nH]c2cc(F)ccc12 | 53.6% (active)
63 | COc1cc(NS(=O)(=O)c2ccc3ccccc3c2)c2ncccc2c1 | 63.1% (active)
64 | O=C(Nc1ccccc1Cl)/C(Cl)=C(\Cl)S(=O)c1ccccc1 (configuration not stated) | 78.4% (active)
65 | Cc1ccc(S(=O)(=O)C2(S(=O)(=O)c3ccc(C)cc3)CCCC2)cc1 | 23.1% (active)
66 | CC[n+]1cc(C)ccc1/C=C/c1ccc(N(C)C)cc1 | 19.6%

Row | Compound | inhibition
67 | COc1ccc(Nc2cc(=O)oc3ccccc23)cc1 | 49.1% (active)
68 | Oc1cccc(/C=N/Nc2ccc(Cl)nn2)c1O | 2.22%
69 | O=[N+]([O-])c1ccccc1S(=O)(=O)Nc1cccc2cccnc12 | 48.3% (active)
70 | COc1cccc2sc(N(CCCN(C)C)C(=O)CCS(=O)(=O)c3ccccc3)nc12 | 7.79%
71 | CCOC(=O)C1=C(N)N2C(=O)C(C)SC2=C(C(=O)OCC)C1c1cc(OC)c(OC)c(OC)c1 (configuration not stated) | -3.21%
72 | COc1ccc(NC(=O)/C(Cl)=C(/Cl)S(=O)Cc2ccc(C)cc2)cn1 (configuration not stated) | 89% (active)
73 | COc1ccccc1C1C2=C(COC2=O)Nc2cc3c(cc21)OCO3 (configuration not stated) | 62.6% (active)
74 | CCCCCCCCn1c2c(c(=N)c3c1CCC3)CCCC2 | 49.4% (active)
75 | COc1ccc(C2=NOC(C(=O)NCc3ccco3)C2)cc1OC (configuration not stated) | 39.3% (active)
76 | CC(C)OCCCNc1ncnc2c1[nH]c1ccc(F)cc12 | 34.4% (active)
77 | CCCOC(=O)c1[nH]c2c(c1C)C(=O)CC(c1cccs1)C2 (configuration not stated) | 57.1% (active)
78 | COC(=O)Nc1nc2ccc(Sc3ccccc3)cc2[nH]1 | 53.4% (active)
79 | O=S(=O)(c1ccc(Br)cc1)N1CCC(c2nc3ccccc3[nH]2)CC1 | 27.5% (active)
80 | CCOc1ccccc1NC(=O)Cn1nnc(C(=O)NCc2cccs2)c1N | 56.9% (active)
81 | Cc1cccc(/C=N/NC(=O)CNc2cccc3ccccc23)n1 | 26.7% (active)
82 | CC(C)c1cc(C(=O)N/N=C/C(Br)=C/c2ccccc2)n[nH]1 | 42.1% (active)
83 | CCOc1ncccc1C(=O)NCCc1ccc(OC)cc1 | 12.2%
84 | Cc1cccc(-n2ncc(Cl)c(Cl)c2=O)c1 | 27.2% (active)
85 | COc1cccc(C(=O)Nc2ccc(N3CCCC3)cc2)c1 | 43.2% (active)
86 | Cc1cccc(CS(=O)(=O)c2ncc(Cl)c(C(=O)Nc3ccc(F)cc3)n2)c1 | 22.5% (active)
87 | COc1ccc(Nc2cc(C)nc(-n3nc(C)cc3C)n2)cc1 | 54.9% (active)
